About 83,000 compounds went through this panel and 20% of them were active in at least one assay; those are over-represented in the sample as a whole.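 Each cell line was grown in a 96-well plate and treated with one concentration of compound for 48 hours. Values below 10 were considered active.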 Values without a mark were called inactive. Active and inactive are the calls of the source.
Experiments:
Assay in all cases: NCI-60 one-dose screen, 48 h (100 = growth as untreated, 0 = no growth, -100 = all killed)
Details in all cases: 10 µM unless noted
[1] = system: BT-549 breast
[2] = system: MDA-MB-435 melanoma
[3] = system: SW-620 colon
[4] = system: MCF7 breast
[5] = system: HCT-116 colon
[6] = system: HCC-2998 colon
[7] = system: KM12 colon

Structure (SMILES)	growth [1]	growth [2]	growth [3]	growth [4]	growth [5]	growth [6]	growth [7]
[2H]c1nc(Nc2ncc3cc(C(=O)N(C)C)n(C4CCCC4)c3n2)c([2H])c([2H])c1N1C([2H])([2H])C([2H])([2H])NC([2H])([2H])C1([2H])[2H]	89.4%	68.9%	35.5%	46.9%	40.9%	77.5%	42.5%
C=C1C(=O)O[C@H]2[C@H]1CCC(/C=N/c1ncc(Br)cc1N)=C\CC[C@@]1(C)O[C@@H]21	1.35% (active)	22.6%	-62.7% (active)	-3.68% (active)	-52.6% (active)	62.2%	53.9%
Cc1cc(C)n(-c2nc(-c3cccs3)c(C#N)c(=O)[nH]2)n1	83%	95.2%	102%	89.8%		96.7%	
O=C(O)c1cn(C2CC2)c2cc(N3CCN(Cc4nnc(Nc5ccccc5)o4)CC3)c(F)cc2c1=O	98.8%	97.6%	106%	97.7%	91.6%	103%	96.7%
O=C1Nc2ccc(Cl)cc2/C1=N/c1nc(-c2ccc(F)cc2)cs1	55.4%	9.56% (active)	27.7%	12.5%	28.4%	42.2%	28.2%
O=C(Nc1nc(-c2ccccc2Cl)cs1)c1cc(-c2ccc(Br)cc2)nc2ccccc12	70.9%	64.5%	57%	29.4%		63.9%	59%
COc1ccc(/C=C(/C(=O)N2CCN(Cc3ccccc3)CC2)c2cc(OC)c(OC)c(OC)c2)cc1O	77.2%	1.04% (active)	45.6%	20.9%	32%	95.8%	55.9%
Cc1c(C(=O)Nc2nc3ccccc3[nH]2)cnn1-c1ccccn1	111%	108%	107%	95.6%	97.3%	97.3%	103%
Nc1c(C(=O)Nc2ccccn2)sc2nc3c(cc12)CCCC3	44%	-24.6% (active)	40.2%	24.2%		57.1%	30.8%
CC(C)NS(=O)(=O)c1cccc(-c2ccc3c(=O)n(CCCN)c4c(c3c2)C(=O)c2ccccc2-4)c1	99.8%	107%	92.4%	101%	96.6%	105%	98.9%
CCOC(=O)CC[C@H](NC(=O)c1ccc(NC)c2ccccc12)C(=O)OCC	100%	105%	93.6%	94.7%	92%	115%	103%
COc1cc(C2=NNC(c3ccc(N(C)C)cc3)C2)cc(OC)c1OC (stereo not given)	35.1%	19%	20%	20.2%	9.9% (active)	7.82% (active)	14.4%
Cc1nc(C)c(C)nc1C	110%	108%	103%	101%		95.6%	
NC(=O)c1ccc2nc3c(n2c1)C(=O)C(=O)c1ccccc1-3	-94.3% (active)	-91.4% (active)	-50.4% (active)	-55.5% (active)	-79.4% (active)	-84.5% (active)	-50.1% (active)
Cc1ccc(C2CC(c3ccc(Nc4nc(NCCO)nc(NCCO)n4)cc3)=NN2c2ccc(Cl)cc2)cc1 (stereo not given)	79%	61.5%	80.4%	27.6%		64.1%	52.4%
COc1cc(C)ccc1Oc1nc(Nc2ccc(N3CCOCC3)cc2)ncc1N=Cc1cc(C(F)(F)F)cc(C(F)(F)F)c1	89.4%	65.1%	80.5%	46.4%	47.6%	91.6%	55.3%
Nc1cc(N)nc(SCC(=O)O)n1	109%	109%	104%	105%	99.1%	101%	104%

Structure (SMILES)	growth [1]	growth [2]	growth [3]	growth [4]	growth [5]	growth [6]	growth [7]
O=C1C(Cl)=C(Nc2ccc3c(c2NC2=C(Cl)C(=O)c4ccccc4C2=O)C(=O)c2ccccc2C3=O)C(=O)c2ccccc21	42.3%	-64.7% (active)	24.7%	-7.63% (active)	2.25% (active)	67%	39%
S=C(Nc1ccc(Cl)cc1)c1ccccn1	94.5%	106%	100%	81.4%	89.7%	110%	100%
NC(=N\N=C\c1ccccc1O)/C(N)=N/N=C/c1ccccc1O	72%	72.2%	71.5%	69.4%		99.1%	55.8%
O=C(CCCC(=O)Nc1ccc(-n2nnc3cc(Cl)c(Cl)cc32)cc1)Nc1ccc(-n2nnc3cc(Cl)c(Cl)cc32)cc1	51.2%	51.2%	49.6%	22.6%	45.3%	93.7%	70.9%
O=C1Nc2ccc(Br)cc2/C1=N\N=C/c1cn(Cc2ccccc2)c2ccccc12	105%	105%	99%	83.2%	93.7%	106%	96.2%
Cc1ccn2c3c(c(C(=O)O)c2c1)C(=O)c1ccccc1C3=O	58.9%	-78.2% (active)	74.1%	61.1%		62%	66.7%
Cn1nc(C(F)(F)F)c(-c2cc(C(F)(F)F)cc(C(F)(F)F)c2)c1-c1ccc(OCc2ccc(Cl)cc2)cc1O	2.72% (active)	11.4%	13.1%	3.01% (active)		5.78% (active)	5.04% (active)
Cc1nc2sc(C(=O)Nc3ccccc3)c(N)c2cc1C(C)O (stereo not given)	74.3%	-41.1% (active)	26.4%	16.7%		46.8%	26.1%
C#C[C@@]1(O)[C@@H](CO)O[C@@H](n2cc(F)c3c(N)ncnc32)[C@@H]1O	-23.9% (active)	1.49% (active)	1.66% (active)	2.03% (active)		-27.2% (active)	10.2%
COc1ccc(-c2cc(-c3nnc(SCC(=O)Nc4ccc(/C(C)=N\O)cc4)n3-c3ccccc3)c3cc(OC)ccc3n2)cc1	63.7%	79.2%	82.1%			100%	61.1%
CCCCN(CCCC)CC(CN(CC)CC)OC(=O)Nc1ccccc1 (stereo not given)	88.4%	102%	74.1%	79.4%		85.1%	93.9%
CCCCc1n(Cc2ccc3ccccc3n2)cc[n+]1Cc1ccc2ccccc2c1	-16.9% (active)	1.33% (active)	11.2%			-6.38% (active)	-42.4% (active)
O=C(Nc1cc(Br)ccn1)c1cc2cc(Nc3nc(-c4ccccc4)nc4ccccc34)ccc2oc1=O	103%	116%	104%	91.1%		92.7%	102%
Fc1ccc(N/N=C/c2ccc(-n3cccn3)cc2)cc1	92.2%	95.2%	79.6%	77%		97.5%	80.1%
Cc1nn(-c2ccc(-c3ccc(OC(F)(F)F)cc3)cc2)c2nc(-c3ccccc3)nc(N)c12	98.1%	102%	81.3%	94.3%		96.8%	100%
OCCNc1nc(NCCO)nc(Nc2ccc(C3=NN(c4ccc(Cl)cc4)C(c4ccc(Cl)cc4)C3)cc2)n1 (stereo not given)	77.1%	58.1%	71.1%	20.4%		56.8%	49.8%

— PubChem BioAssay (NCI)
